# Test results: the OligoGym collection
# Target: NAGPA
# Test: pooled miR-30 sensor sort-seq; sequence = guide strand
# Settings: shRNA
# Note: reference of the scale not given here.
row,Sequence,sensor-assay potency score (higher = more potent)
1,TTCCTCTCTGCTCTGGACAGGA,-0.227
2,TTGAGCACAAAGGTGGCAGAGC,-0.854
3,TCGTTGATGTAGATGCTTCCAT,-0.346
4,TTGATGTAGATGCTTCCATTAC,-1.88
5,AGTAGCAAGTCGTCGTCGCGGG,-1.2
6,TGTCTCGTCACACTCTGTGGCT,-0.832
7,AAGCCGAATAGTGCAAGCCGGA,-1.15
8,TAGGGCAGTAGCAAGTCGTCGT,0.274

# Target: NAGS
# Test: as above
# Settings: shRNA
row,Sequence,sensor-assay potency score (higher = more potent)
1,TTGAGGAAGATGATTTTGGTGG,-0.197
2,TCACTGTGTTTGAAGTACCAGG,-0.966
3,TTTAGAGTGAGTCGAGTTGGGG,-0.776
4,TTGACCAGGTCCACTAGACGGC,-0.973
5,TTGCACACCAGGTCCAGGTCGG,-0.37
6,TGTAGCTTTAGAGTGAGTCGAG,0.177
7,TCTACCAGCACCTTGCAGCTCT,0.351
8,TTAGAGTGAGTCGAGTTGGGGT,-0.187
9,TTACTCAGGACCTTATGACTGC,-0.0355
10,TTATTGAGGAAGATGATTTTGG,-0.526
11,TTGATGGGGTTGGTGACCCGGG,-1.22
12,TAGTCGTCCCTGAGCTTCTTGC,-1.38

# Target: NAP1L5
# Test: as above
# Settings: shRNA
row,Sequence,sensor-assay potency score (higher = more potent)
1,TTCTATCTTATCGCATCGCTTC,-0.589
2,TCTATCTTATCGCATCGCTTCT,-0.911
3,TTGAGGGCCAGGACTCGGCATT,-1.45
4,TTTTTGAGGGCCAGGACTCGGC,-1.25
5,TTGGATCTTGGCGAGTAGGGGC,-0.336
6,TATACTTTTTTTCCAGAGCCTG,-1
7,TTATAGATGTCATTATACTTTT,-1.32
8,TATCTTATCGCATCGCTTCTGC,0.0139
9,ATACTTTTTTTCCAGAGCCTGA,-1.24
10,TCTTATCGCATCGCTTCTGCAG,-1
11,TTGGCTTCTATCTTATCGCATC,-1.13

# Target: NARF
# Test: as above
# Settings: shRNA
row,Sequence,sensor-assay potency score (higher = more potent)
1,TTTCTTACTACATTCCTTGCGC,0.306
2,TATTTGAGCAATTTCACCTGAT,0.609
3,TTCTTTTTGACTCTCCAGGATA,-1.07
4,TTGAGGAAACCACAGAGTCTTC,-1.68
5,TTGTTTTCTTACTACATTCCTT,-0.477
6,AAATCCGCAGCTATCGTCGTAT,-0.245
7,TGGTGCAATCTTGTCTCGCTGT,-0.584
8,TTGAACAGCTCCTTGGCCGCAT,0.2
9,TGAGGTATCACATTTCTTGTTA,-0.0479
